In assay [1] the test system is XIP peptide (Xip251-270) binding. Nature of the assay: XIP fragment 251-270 binding compounds – biochemical, small-molecule microarray, fluorescence 635/667 nm, 0.1 µg/mL protein, primary screen (AID 1182). The conditions noted are these: fluorescent protein binding, 635 nm, higher = more signal, called active from +8 up or from −8 down.
In the next assay the test system is XIP peptide (Xip251-270). Briefly: compounds binding XIP fragment 251-270 – biochemical, small-molecule microarray, fluorescence 635/667 nm, 0.5 µg/mL protein, primary screen (AID 1183). The conditions noted are these: fluorescence 635 nm, higher = more signal.
Assay [2] is described as follows: blood-stage malaria parasite viability loss – strain 3D7, DAPI fluorescence, 100 nL, primary screen (AID 1184).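 Further: parasites grown inside human red blood cells in medium with human serum.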 Conditions: P. falciparum 3D7 growth, 3 d, higher = more signal.
Assay [3] addresses Homeobox protein Hox-A13 (Mus musculus) (UniProt Q62424). Nature of the assay: disruptors of Hoxa13 oligonucleotide interaction – biochemical, fluorescence polarization, labeled oligonucleotide, primary screen (AID 1185). Conditions: Hoxa13:DNA binding, 15 min, higher = more signal, called active from +8 up or from −8 down. (In general: In fluorescence polarisation assays a small probe gives low polarisation when free and higher when bound to something large.)

Assay [4] is described as follows: blockers of DNA damage checkpoint Chk1 activation – imaging, HeLa, hydroxyurea, phospho-Chk1 antibody, percent positive cells, primary screen (AID 1186). Conditions: hydroxyurea-induced phospho-Chk1 immunofluorescence imaging, higher = more signal.
Assay [5] is described as follows: blockers of DNA damage checkpoint Chk1 activation – imaging, HeLa, hydroxyurea, phospho-Chk1 nuclear intensity, primary screen (AID 1187). Conditions: hydroxyurea-induced phospho-Chk1 immunofluorescence imaging, higher = more signal.

Molecules are shown by their SMILES. The source made the active and inactive calls. Unless noted, how the calls were made is not given here.

Homeobox protein Hox-A13 (Mus musculus), sequence (Q62424 whole entry, looked up): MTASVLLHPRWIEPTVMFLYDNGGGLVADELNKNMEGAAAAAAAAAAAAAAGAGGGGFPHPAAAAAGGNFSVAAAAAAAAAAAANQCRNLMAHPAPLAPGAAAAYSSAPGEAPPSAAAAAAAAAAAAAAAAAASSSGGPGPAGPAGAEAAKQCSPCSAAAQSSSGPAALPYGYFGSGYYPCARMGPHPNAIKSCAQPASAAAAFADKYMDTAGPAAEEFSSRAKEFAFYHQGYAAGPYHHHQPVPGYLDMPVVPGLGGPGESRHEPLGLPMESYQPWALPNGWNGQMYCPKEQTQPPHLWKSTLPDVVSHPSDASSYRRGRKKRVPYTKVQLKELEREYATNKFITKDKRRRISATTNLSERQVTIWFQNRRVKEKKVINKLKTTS

As to `C=CC[C@@]1(C(=O)OC)N=C(c2ccc(OCCCO)cc2)O[C@@H]1c1ccccc1CN=[N+]=[N-]`, the figures for the composite z-score (in assay [1]; in the assay with XIP peptide (Xip251-270)) were 2.46 (inactive) and 0.611, respectively. For the same compound, the z-score is -2.39 in assay [2], -3.73 (inactive) in assay [3], -1.07 (inactive) in assay [4] and -1.45 (inactive) in assay [5].

Turning to `[N-]=[N+]=NCc1ccccc1C[C@]1(C(=O)NCc2ccccc2)COC(c2ccc(OCCCO)cc2)=N1`, the figures for the composite z-score (in assay [1]; with XIP peptide (Xip251-270)) were 0.395 (inactive) and 0.689, respectively. For the same compound, the z-score in assay [2] was -2.45; in assay [3], -6.24 (inactive); in assay [4], -0.403 (inactive); in assay [5], -0.737 (inactive).

As for `[N-]=[N+]=NCc1ccccc1[C@H]1OC(c2ccc(OCCCO)cc2)=N[C@@]1(Cc1ccccc1)C(=O)O`, the composite z-score in assay [1] is 0.419 (inactive); with XIP peptide (Xip251-270), 0.652. The z-score was 0.45 in assay [2], -5.05 (inactive) in assay [3], -0.594 (inactive) in assay [4] and -1.1 (inactive) in assay [5].

For `NC(=O)[C@]1(Cc2ccccc2)N=C(c2ccc(OCCCO)cc2)O[C@@H]1c1ccccc1`, the results for the composite z-score (in assay [1]; with XIP peptide (Xip251-270)) were -0.0696 (inactive) and 0.0178, respectively. Also, the z-score is -2.04 in assay [2], -5.25 (inactive) in assay [3], -0.0614 (inactive) in assay [4] and -0.209 (inactive) in assay [5].

For the compound `CCOC(=O)C[C@H]1[C@H](OC(=O)c2ccc(C(=O)c3ccccc3)cc2)[C@@H](NC(=O)c2ccc3ccccc3n2)c2cc(OCCCO)ccc2N1C(=O)c1ccc2ccccc2n1`, the composite z-score was 0.545 (inactive) in assay [1] and 0.613 with XIP peptide (Xip251-270). The z-score in assay [2] is -2.55; in assay [3] it was -2.61 (inactive); in assay [4], 0.226 (inactive); in assay [5], 0.194 (inactive).

For `Cc1ccc(S[C@]2(C(=O)NCC(F)(F)F)CC(=O)N(C3Cc4ccccc4C3)[C@@H]2c2ccc(CO)cc2I)cc1`, the composite z-score in assay [1] was 0.448 (inactive); in the assay with XIP peptide (Xip251-270), -0.273. In addition, the z-score in assay [2] is 0.178; in assay [3] it was -2.85 (inactive); in assay [4], 0.0501 (inactive); in assay [5], 0.637 (inactive).

As to `O=C(NCC(O)CO)[C@@]1(Cc2ccccc2)COC(c2ccc(OCCCO)cc2)=N1` (stereo not given in full), the composite z-score was -0.0623 (inactive) in assay [1] and 0.464 in the assay on XIP peptide (Xip251-270). The z-score in assay [2] was 0.945; in assay [3] it was -5.97 (inactive); in assay [4] it was -0.036 (inactive); in assay [5] it was 0.238 (inactive).

For the compound `Cc1ccc(N2C(=O)c3ccccc3[C@@H](C(=O)NCC(C)C)[C@@H]2c2ccc(CO)cc2)nc1`, the composite z-score in assay [1] was 0.184 (inactive); in the assay on XIP peptide (Xip251-270), 0.934. For the same compound, the z-score in assay [2] was 0.524; in assay [3], -0.985 (inactive); in assay [4], -0.275 (inactive); in assay [5], -0.387 (inactive).

Take `O=C1C2C=CC(C(O)c3ccc(B(O)O)cc3)N(Nc3ccc([N+](=O)[O-])cc3)C2C(=O)N1c1ccccc1` (stereo not given): the results for the composite z-score (in assay [1]; with XIP peptide (Xip251-270)) were 0.432 (inactive) and 0.208, respectively. Moreover, the z-score in assay [2] is 1.18; in assay [3], -1.63 (inactive); in assay [4] it was -0.169 (inactive); in assay [5], -0.219 (inactive).

Take `O=C1C2C=CC(C(O)CCc3ccccc3)N(Nc3ccccc3)C2C(=O)N1c1ccccc1` (stereo not given): the composite z-score was 0.792 (inactive) in assay [1] and 0.802 with XIP peptide (Xip251-270). In addition, the z-score in assay [2] was -0.467; in assay [3], -3.23 (inactive); in assay [4], 0.684 (inactive); in assay [5], 0.448 (inactive).

Turning to `C[C@]1(C(=O)NCC(F)(F)F)c2ccccc2C(=O)N(Cc2cc(F)cc(C(F)(F)F)c2)[C@H]1c1ccc(CO)cc1`, the composite z-score in assay [1] was 0.362 (inactive); in the assay with XIP peptide (Xip251-270), 0.473. In addition, the z-score in assay [2] is -1.31; in assay [3] it was -3.68 (inactive); in assay [4] it was 0.305 (inactive); in assay [5], 0.388 (inactive).

On to `CCCC[C@@H]1C[C@H]1[C@@H](NC(=O)c1ccccc1)c1ccccc1`, for which the composite z-score in assay [1] was -0.33 (inactive); in the assay with XIP peptide (Xip251-270), -0.302. For the same compound, the z-score in assay [2] was 0.328; in assay [3], -1.46 (inactive); in assay [4], 0.072 (inactive); in assay [5], -0.0583 (inactive).

On to `C=C(/C(=C/C[C@@H](OC(C)=O)c1ccc(CO)o1)c1cnc2ccccc2c1)C(C)C`, for which the composite z-score in assay [1] is 0.64 (inactive); in the assay with XIP peptide (Xip251-270), 0.764. Further, the z-score was -1.43 in assay [2], -5.54 (inactive) in assay [3], -0.0375 (inactive) in assay [4] and 0.0518 (inactive) in assay [5].

Take `O=C1C[C@@](C(=O)O)(c2ccc([N+](=O)[O-])cc2)[C@@H](c2ccc(CO)cc2I)N1C1CCCCC1`: the composite z-score in assay [1] was -0.183 (inactive); with XIP peptide (Xip251-270) it was 0.553. Also, the z-score is -2.01 in assay [2], -6.2 (inactive) in assay [3], -0.195 (inactive) in assay [4] and 0.201 (inactive) in assay [5].

Take `C=CCC(OC(C)=O)[C@@H]1[C@@H](N(Cc2cc3ccccc3o2)C(=O)c2cccc3ccccc23)c2cc(OCCCO)ccc2N1C(=O)Cc1ccc2ccccc2c1` (stereo not given in full): the results for the composite z-score (in assay [1]; in the assay on XIP peptide (Xip251-270)) were -0.0088 (inactive) and -0.102, respectively. Further, the z-score in assay [2] is -1.73; in assay [3], -1.02 (inactive); in assay [4], -0.394 (inactive); in assay [5], 0.15 (inactive).

The values are drawn from PubChem BioAssay.
